Records with an inconclusive call do not appear. Active and inactive are the calls of the source. Unless noted, calls come from the whole dose curve; as a rule, active = well fitted curve in the direction sought with a large enough effect; inconclusive = small, poorly fitted or top-dose-only effect, or another doubt; inactive = no such curve, though single readings can be large; an effect the other way counts as inactive or inconclusive.

A short description of test [1]: qHTS for Inhibitors of the Functional Ribonucleoprotein Complex (vRNP) of Lassa (LASV) Arenavirus: LASV Primary Screen - GLuc reporter signal (AID 1347082; calls by dose curve; tested in HEK293 reporter line; note: series mostly up to about 57 µM; nearly all actives have a fitted effect of over 60% in size). Background: In qHTS, concentration-response curves come from the screen itself.
Test [2] can be described thus: qHTS for Inhibitors of the Functional Ribonucleoprotein Complex (vRNP) of Lassa (LASV) Arenavirus: Viability assay - alamar blue signal for LASV Primary Screen (AID 1347083; calls by dose curve; tested in HEK293 reporter line; note: series mostly up to about 57 µM; nearly all actives have a fitted effect of over 80% in size).
A short description of test [3]: qHTS for Inhibitors of the Functional Ribonucleoprotein Complex (vRNP) of Lymphocytic Choriomeningitis Arenaviruses (LCMV): Viability assay - alamar blue signal for LCMV Primary Screen (AID 1347085; calls by dose curve; tested in HEK293 reporter line; note: series mostly up to about 57 µM; nearly all actives have a fitted effect of over 80% in size).
Test [4] addresses Nucleoprotein (Lymphocytic choriomeningitis virus (strain Armstrong)) (UniProt P09992). Put plainly: qHTS for Inhibitors of the Functional Ribonucleoprotein Complex (vRNP) of Lymphocytic Choriomeningitis Arenaviruses (LCMV): LCMV Primary Screen - GLuc reporter signal (AID 1347086; calls by dose curve; note: series mostly up to about 57 µM; nearly all actives have a fitted effect of over 70% in size).
A short description of test [5]: qHTS of pediatric cancer cell lines to identify multiple opportunities for drug repurposing: Primary screen for TC32 cells (AID 1347089). Note: nearly all actives have a fitted effect of over 60% in size. The procedure, abridged:
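Luminescent CellTiter-Glo read-out of metabolically active TC32 cells after 48 h compound exposure. Primary: MIPE 11-point, 0.78 nM–46 µM; NPC 8-point, 0.59 nM–46 µM. Confirmatory: 11-point dilutions.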

A short description of test [6]: qHTS of pediatric cancer cell lines to identify multiple opportunities for drug repurposing: Primary screen for DAOY cells (AID 1347090). Note: series mostly up to about 46 µM; nearly all actives have a fitted effect of over 55% in size. The procedure, abridged: (§1)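 Viability measured as metabolically active cells via CellTiter-Glo luminescence following 48 hours of compound exposure, 11-point dilutions in confirmatory testing. 500-1,000 cells/well plated 5 hours before dosing; controls were DMSO and 2.3 µM bortezomib.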

The nature of test [7]: qHTS of pediatric cancer cell lines to identify multiple opportunities for drug repurposing: Primary screen for SJ-GBM2 cells (AID 1347091). The essentials:
as §1

A short description of test [8]: qHTS of pediatric cancer cell lines to identify multiple opportunities for drug repurposing: Primary screen for A673 cells (AID 1347092). Note: nearly all actives have a fitted effect of over 45% in size. The essentials: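 A673 cells (500-1,000 cells/well in growth media) were pre-incubated 5 h at 37 degrees C, then exposed to compounds for 48 h. Viability was read as CellTiter-Glo luminescence; concentration-response curves came directly from the primary screen.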

A short description of test [9]: qHTS of pediatric cancer cell lines to identify multiple opportunities for drug repurposing: Primary screen for SK-N-MC cells (AID 1347093). Note: series mostly up to about 46 µM. The procedure, abridged: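 Metabolically active cells were quantified by ATP-dependent luminescence (CellTiter-Glo, 15 min at room temperature) following 48 h treatment. Cells had been plated at 500-1,000 per well and settled for 5 h beforehand.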

Test [10] is described as follows: qHTS of pediatric cancer cell lines to identify multiple opportunities for drug repurposing: Primary screen for BT-37 cells (AID 1347094). Note: series mostly up to about 57 µM. The procedure, abridged: (§2)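 Plated cells (500-1,000 per well, growth media) were allowed to settle for 5 hours, treated with compound dilutions for 48 hours, then lysed with CellTiter-Glo for 15 min at room temperature before luminescence reading.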

Test [11] in a line: qHTS of pediatric cancer cell lines to identify multiple opportunities for drug repurposing: Primary screen for NB-EBc1 cells (AID 1347095). Note: potency is the fitted concentration of half-maximal effect. The procedure, abridged:
as §2

Test [12] can be described thus: qHTS of pediatric cancer cell lines to identify multiple opportunities for drug repurposing: Primary screen for U-2 OS cells (AID 1347096). Note: nearly all actives have a fitted effect of over 50% in size. The procedure, abridged: (§3)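 Viability after 48 h compound treatment at 37C, 500-1,000 cells/well, read as ATP luminescence with CellTiter-Glo. Primary screens used 11-point (MIPE, 0.78 nM-46 µM) or 8-point (NPC, 0.59 nM-46 µM) final concentrations; follow-up screens used 11-point dilutions.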

Test [13] can be described thus: qHTS of pediatric cancer cell lines to identify multiple opportunities for drug repurposing: Primary screen for Saos-2 cells (AID 1347097). Note: nearly all actives have a fitted effect of over 40% in size. The essentials: as §2
Test [14] can be described thus: qHTS of pediatric cancer cell lines to identify multiple opportunities for drug repurposing: Primary screen for SK-N-SH cells (AID 1347098).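 Note: DMSO served as neutral control and bortezomib at 2.3 µM as positive control; nearly all actives have a fitted effect of over 65% in size.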 The essentials:
(§4)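 Cells (500-1,000/well) rested 5 h, then received compounds for 48 h; metabolically active cells were measured by CellTiter-Glo luminescence. Final concentrations spanned up to 46 µM (MIPE, 11-point) or 0.59 nM-46 µM (NPC, 8-point) in primary screens, 11-point in follow-ups.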

Test [15] is described as follows: qHTS of pediatric cancer cell lines to identify multiple opportunities for drug repurposing: Primary screen for LAN-5 cells (AID 1347100). The essentials:
as §3

Test [16] is described as follows: qHTS of pediatric cancer cell lines to identify multiple opportunities for drug repurposing: Primary screen for Rh18 cells (AID 1347102). Note: nearly all actives have a fitted effect of over 65% in size. The procedure, abridged:
as §3

The nature of test [17]: qHTS of pediatric cancer cell lines to identify multiple opportunities for drug repurposing: Primary screen for NB1643 cells (AID 1347099). Note: nearly all actives have a fitted effect of over 50% in size. The essentials: as §2
A short description of test [18]: qHTS of pediatric cancer cell lines to identify multiple opportunities for drug repurposing: Primary screen for BT-12 cells (AID 1347101). Note: nearly all actives have a fitted effect of over 25% in size. The procedure, abridged:
as §4

Chain of Nucleoprotein (Lymphocytic choriomeningitis virus (strain Armstrong)) (P09992 whole entry, looked up): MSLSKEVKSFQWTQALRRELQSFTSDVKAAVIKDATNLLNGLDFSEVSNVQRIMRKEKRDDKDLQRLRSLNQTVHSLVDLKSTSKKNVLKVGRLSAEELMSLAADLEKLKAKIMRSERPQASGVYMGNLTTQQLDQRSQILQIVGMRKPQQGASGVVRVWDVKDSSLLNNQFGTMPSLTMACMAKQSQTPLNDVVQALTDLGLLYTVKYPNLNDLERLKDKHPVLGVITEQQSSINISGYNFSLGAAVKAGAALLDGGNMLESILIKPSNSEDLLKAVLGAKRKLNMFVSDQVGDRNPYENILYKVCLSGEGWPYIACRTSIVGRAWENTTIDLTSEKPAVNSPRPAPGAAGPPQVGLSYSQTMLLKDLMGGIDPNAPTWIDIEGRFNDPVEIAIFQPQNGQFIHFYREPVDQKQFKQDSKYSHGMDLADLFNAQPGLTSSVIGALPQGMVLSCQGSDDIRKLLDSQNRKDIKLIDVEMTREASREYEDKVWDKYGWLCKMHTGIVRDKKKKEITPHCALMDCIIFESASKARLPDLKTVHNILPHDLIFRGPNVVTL

Regarding `CN(C)CCc1c[nH]c2ccccc12`, the Potency entry in [1], in [2], in [3], in [4], in [5] and in test [6] was “inactive” in each case. Moreover, the Potency result in test [7], in test [8], in test [9], in test [10], in [11] and in test [12] was “inactive” in each case. Further, the Potency entry in test [13], in [14], in test [15] and in [16] was “inactive” each time.
For the compound `O=C(CCCCl)c1ccc(F)cc1`, the Potency result in [1], in test [2], in test [3], in [4], in [5] and in [6] was “inactive” throughout. In addition, the Potency result in test [7], in test [8], in test [9], in test [10], in test [11] and in test [12] was “inactive” each time. The Potency entry in test [13], in [14], in test [17], in test [15] and in [16] was “inactive” each time.
Regarding `CC(C)(O)C(Cl)(Cl)Cl`, the Potency entry in [1], in [2], in test [3], in [4], in [5] and in [6] was “inactive” throughout. The Potency entry in test [7], in test [8], in [9], in test [10], in [11] and in test [12] was “inactive” in each case. The Potency entry in test [13], in [14], in test [15], in test [18] and in test [16] was “inactive” each time.
For the compound `CC(C)[N+](C)(CCC(C(N)=O)(c1ccccc1)c1ccccc1)C(C)C`, the Potency result in test [1], in test [2], in test [3], in test [4], in test [5] and in test [6] was “inactive” each time. In addition, the Potency result in [7], in [8], in test [9], in test [10], in [11] and in [12] was “inactive” in each case. The Potency result in test [13], in test [14], in [15], in test [18] and in test [16] was “inactive” in each case.
On to `CCOP(=S)(OCC)O/N=C(\C#N)c1ccccc1`, for which the Potency result in test [1], in test [2], in test [3], in test [4], in test [5] and in test [6] was “inactive” throughout. Besides, the Potency result in test [7], in test [8], in test [9], in [10], in test [11] and in test [12] was “inactive” throughout. Also, the Potency entry in test [13], in [14], in test [15], in test [18] and in test [16] was “inactive” in each case.
`Nc1ccccc1C(=O)OCC(O)CO` (configuration not stated): the Potency entry in test [1], in test [2], in [3], in test [4], in [5] and in test [6] was “inactive” throughout. The Potency entry in [7], in [8], in test [9], in [10], in test [11] and in test [12] was “inactive” each time. For the same compound, the Potency result in [13], in [14], in test [15], in test [18] and in [16] was “inactive” in each case.
As for `Sc1ccccc1Cl`, the Potency result in test [1], in test [2], in test [3], in test [4], in [5] and in test [6] was “inactive” each time. Also, the Potency entry in test [7], in test [8], in test [9], in [10], in test [11] and in test [12] was “inactive” in each case. For the same compound, the Potency entry in [13], in [14], in [15], in test [18] and in test [16] was “inactive” each time.
In the case of `O=C(N[C@H]1N=C(c2ccccc2F)c2cccc3c2N(CC3)C1=O)c1cc2ccccc2[nH]1`, the Potency result in test [1], in test [2], in [3], in test [4], in [5] and in test [6] was “inactive” each time. Moreover, the Potency result in test [7], in [8], in test [9], in test [10], in [11] and in test [12] was “inactive” each time. Besides, the Potency result in test [13], in test [14], in test [17], in test [15] and in test [16] was “inactive” throughout.
With `CC1Sc2c(C(=O)O)c(=O)c3cc(F)c(N4CCNCC4)cc3n21` (configuration not stated), the Potency entry in [1], in test [2], in [3], in [4], in test [5] and in test [6] was “inactive” throughout. Further, the Potency entry in [7], in test [10], in test [11], in test [12], in test [13] and in test [14] was “inactive” each time. For the same compound, the Potency result in test [15], in test [18] and in test [16] was “inactive” each time.
As for `Cc1nc2ccccc2c(=O)n1-c1ccccc1Cl`, the Potency entry in test [1], in [2], in test [3], in test [4], in [5] and in [6] was “inactive” each time. The Potency entry in test [7], in [8], in test [9], in [10], in [11] and in test [12] was “inactive” each time. The Potency entry in test [17], in test [15], in [18] and in [16] was “inactive” each time.
For the compound `C[C@H]1C(=O)O[C@@H]2CCN3CC=C(COC(=O)[C@](C)(O)[C@]1(C)O)[C@H]23`, the Potency entry in [1], in [2], in test [3], in test [4], in test [5] and in test [6] was “inactive” each time. Besides, the Potency result in test [7], in test [8], in [10], in test [12], in test [13] and in test [14] was “inactive” throughout. Besides, the Potency result in [17], in test [18] and in [16] was “inactive” each time. In test [11], the Potency is 29.9 µM (active).
Turning to `CCS(=O)(=O)C(C)(C)S(=O)(=O)CC`, the Potency result in [1], in test [2], in test [3], in test [4], in [5] and in [6] was “inactive” in each case. Besides, the Potency entry in test [7], in test [8], in test [9], in [10], in test [11] and in [12] was “inactive” each time. Besides, the Potency entry in test [14], in test [15] and in [16] was “inactive” in each case.
On to `CN1CCc2cc(Cl)c(O)cc2[C@H]2c3ccccc3CC[C@@H]21`, for which the Potency entry in [1], in test [2], in [3], in test [4], in [5] and in [6] was “inactive” each time. Besides, the Potency result in test [7], in test [8], in test [9], in [11], in test [12] and in [13] was “inactive” in each case. Further, the Potency result in [17], in [15], in [18] and in test [16] was “inactive” in each case.
Take `O=C(O)Cc1ccccc1`: the Potency result in test [1], in test [2], in test [3], in test [4], in test [5] and in [6] was “inactive” each time. The Potency entry in test [7], in test [8], in test [10], in test [11], in test [12] and in test [13] was “inactive” throughout. The Potency entry in [14], in test [17], in [15], in [18] and in test [16] was “inactive” throughout.
With `Cc1ncc2n1-c1ccc(Cl)cc1C(c1ccccc1F)=NC2`, the Potency entry in test [1], in [2], in [3], in [4], in test [5] and in test [6] was “inactive” each time. Also, the Potency entry in test [7], in test [8], in test [9], in [11], in [12] and in [13] was “inactive” in each case. For the same compound, the Potency entry in [14], in test [18] and in test [16] was “inactive” throughout.
As for `CCOC(=O)C(c1c(O)c2ccccc2oc1=O)c1c(O)c2ccccc2oc1=O`, the Potency result in test [1], in test [2], in test [3], in [4], in test [5] and in [6] was “inactive” throughout. In addition, the Potency entry in test [7], in [8], in test [10], in [11], in [12] and in test [13] was “inactive” in each case. Also, the Potency result in test [14], in test [17], in test [15], in test [18] and in test [16] was “inactive” each time.
